Compounds with a hit are over-represented: about 7.5% of the library has one in this group of screens.
HCMV antiviral: qHTS Assay for inhibitors of the human cytomegalovirus (HCMV); HFF cells, HCMV-luciferase reporter, 72 h; stronger effect = lower value; activity change, negative = inhibition, % at 57.5 µM; actives 4.5% (n = 410,000); AID 1259415, 2018; in the data active = activity change below about -60%; inconclusive = no clear call, values can overlap the other calls; inactive = above about -39%
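Two-dose cell screen: HFF monolayers treated with compounds and infected with luciferase-expressing HCMV at 1 PFU/cell, 72 h at 37C, then lysed for luciferase measurement.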
FBPA Giardia inh: qHTS Assay for Inhibitors of Fructose-1,6-bisphosphate Aldolase from Giardia Lamblia; AID 2451, 2010; actives 0.71% (n = 290,000); A8B2U2; Potency, µM (doses to about 59.6 µM), for the others: top-dose activity, negative = inhibition, most hits filed as inhibitors; purified Giardia FBPA; also: potency is read from the fitted curve at half-maximal effect; nearly all actives have a fitted effect of over 55% in size
Target sequence (A8B2U2 whole entry, looked up): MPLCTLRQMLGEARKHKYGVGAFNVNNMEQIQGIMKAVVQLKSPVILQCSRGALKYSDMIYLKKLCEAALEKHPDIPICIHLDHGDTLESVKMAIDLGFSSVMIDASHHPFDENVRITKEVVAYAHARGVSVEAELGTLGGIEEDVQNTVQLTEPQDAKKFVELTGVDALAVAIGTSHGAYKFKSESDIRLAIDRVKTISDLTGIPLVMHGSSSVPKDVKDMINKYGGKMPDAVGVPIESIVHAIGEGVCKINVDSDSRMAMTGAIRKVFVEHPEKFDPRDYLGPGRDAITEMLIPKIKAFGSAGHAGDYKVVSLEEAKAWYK
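40 nM FBPA preincubated 10 min at RT with compound (up to 57.5 uM final), then substrate plus GAPDH/TPI/NAD/arsenate coupling and diaphorase/resazurin added. Fluorescence read after 20 min at RT, 525/598 nm.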
Vaccinia Venus: qHTS for Stage-Specific Inhibitors of Vaccinia Orthopoxvirus: Venus Reporter Primary qHTS. Vaccinia virus Venus reporter expression, fluorescence. Potency, µM (titrated, usually from 36.5 µM), without a hit: at the highest dose activity change, negative = inhibition, most hits filed as inhibitors. actives 0.46% (n = 330,000); calls by dose curve; tested in A549 cells; also: potency is read from the fitted curve at half-maximal effect; nearly all actives have a fitted effect of over 30% in size
HCV inh: qHTS Assay for Inhibitors of Hepatitis C Virus (HCV); Huh7.5.1 HCVcc-Cre infection, luciferase reporter, 44 h; Potency, µM (titrated, usually from 41.8 µM), for the others: at the highest dose activity change, negative = inhibition, hits mostly inhibitors; actives 3.4% (n = 340,000); AID 651820, 2012; also: potency is read from the fitted curve at half-maximal effect
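1,000 cells/well; 4 h culture; + compound; + HCVcc-Cre (~0.5 moi); 44 h; luciferase substrate, RT 15 min; read 15 sec.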
Vaccinia mCherry: qHTS for Stage-Specific Inhibitors of Vaccinia Orthopoxvirus: mCherry Reporter Primary qHTS; Vaccinia virus mCherry reporter infection, fluorescence; Potency, µM (titrated, usually from 36.5 µM), inactives show at the highest dose activity change, negative = inhibition, most hits filed as inhibitors; actives 0.63% (n = 310,000); AID 720579, 2013; calls by dose curve; tested in A549 cells; also: potency is read from the fitted curve at half-maximal effect; nearly all actives have a fitted effect of over 35% in size
FMDV inh: High Throughput Screening for Foot and Mouth Disease Virus Antivirals | AID 1159524, 2015 | Potency, µM (top dose mostly 57.9 µM), for the others: at the highest dose activity change, negative = inhibition, usual class: inhibitors | FMDV antiviral cell-based qHTS | actives 1.2% (n = 410,000); calls by dose curve; tested in HEK293T cells; also: read-out not given here; potency is read from the fitted curve at half-maximal effect; nearly all actives have a fitted effect of over 45% in size
* = called active by the depositor; i = inactive; ? = inconclusive; · = not tested or not shown. Unless noted, calls follow the shape of the dose curve; as a rule, active = well fitted curve in the direction sought with a large enough effect; inconclusive = small, poorly fitted or top-dose-only effect, or another doubt; inactive = no such curve, though single readings can be large; an effect the other way counts as inactive or inconclusive. % is scaled to controls: 0 for no effect and ±100 for the full control effect.

SMILES	HCMV antiviral	FBPA Giardia inh	Vaccinia Venus	HCV inh	Vaccinia mCherry	FMDV inh
CSc1cc(/C=N/O)c(SC)s1	-6	-3%	-15%	10µM*	·	-26%
CCCn1c(=S)[nH]c2cc(C(=O)N3CCc4ccccc43)ccc2c1=O	-39	-6%	·	?	·	-9%
Cc1ccc(NC(=O)C(C)OC(=O)CCC2CCCCC2)cc1 (stereo not given)	-12	·	-4%	2%	i	-20%
CC(C)(C)NC(=O)C(c1ccc(F)cc1)N(Cc1ccco1)C(=O)CCC(=O)Nc1nccs1 (stereo not given)	-8	-7%	-9%	14%	-19%	-18%
COc1cc(SC)ccc1C(=O)OCC(=O)N1CC(=O)Nc2ccccc21	7	·	-11%	10µM*	i	17%
O=C(c1cccc(S(=O)(=O)N2CCc3ccccc3C2)c1)N1CCN(c2ccc(O)cc2)CC1	-65*	-18%	-30%	?	?	-40%
Cc1ccc(NC(=O)CSCC(=O)Nc2cccc(S(=O)(=O)N3CCCCCC3)c2)cc1	-39	·	·	13µM*	·	-30%
COc1cc(S(=O)(=O)N2CCCN(C)CC2)ccc1NC(C)=O	-9	·	-2%	-2%	-6%	31%
CCCC(=O)N1CCN(c2nc3ccccc3s2)CC1	?	-2%	·	?	·	2%
S=C(NCCc1ccccc1)Nc1ccc(Cl)cc1	-79*	5%	-26%	?	-30%	35%
COc1ccccc1N1CCN(Cc2nc(-c3ccc(F)cc3)oc2C)CC1	-12	1%	-22%	22µM*	-15%	?
CCOC(=O)c1sc2ncnc(NCC(c3cccs3)N(C)C)c2c1C (stereo not given)	-16	11%	·	10µM*	·	4%
COc1ccccc1NC(=S)NC1CCCCCCCCCCC1	-61*	0%	·	4.5µM*	·	-12%
Cc1ccccc1N1CCN(CC(=O)Nc2nc(C)c(C(=O)N(C)C)s2)CC1	50	?	-13%	-10%	-3%	-27%
CCCCCn1c(CN2CCN(Cc3ccccc3)CC2)nc2c1c(=O)[nH]c(=O)n2C	-69*	-2%	-13%	-2%	-5%	0%
COCCNC(=O)C1CC(c2ccc(C(F)(F)F)cc2)=NO1 (stereo not given)	-20	·	-7%	7%	i	0%
O=C(NCCc1ccccc1)c1cccc(NC(=O)C2CCC2)c1	47	·	3%	?	-3%	66%
O=C(NCCS(=O)(=O)N1CCN(c2ccccc2F)CC1)c1ccccc1C(F)(F)F	45	·	-13%	·	-10%	-11%
CCOC(=O)C1=C(C)N=C2SC(C(=O)OC)=CC(=O)N2C1c1ccc(OC)cc1 (stereo not given)	6	5%	2%	-1%	-12%	14µM*
O=C(c1ccccc1)c1coc2ccc(O)c(Cl)c12	28	-23%	-14%	·	-3%	0%
CCn1c(SCC(=O)N/N=C/c2cc(OC)c(O)c(OC)c2)nc2ccccc21	-14	2%	-8%	30%	-4%	-17%
CC(C)(CNC(=O)C1CCN(S(=O)(=O)c2cc([N+](=O)[O-])ccc2Cl)CC1)N1CCOCC1	-16	·	?	?	14µM*	-5%
COc1ccc(NS(=O)(=O)c2cc(NC(=O)c3cccnc3Cl)ccc2N2CCCC2)cc1	10	?	·	?	·	72%
S=C1SCN(Cc2cccnc2)CN1Cc1ccccc1	-94*	-10%	?	?	?	-15%
Cc1cccn2c(=O)c3cc(C(=O)NC(C)c4ccccc4)c(=N)n(CCOCCO)c3nc12 (stereo not given)	21	·	-6%	·	6%	1%
SMILES	HCMV antiviral	FBPA Giardia inh	Vaccinia Venus	HCV inh	Vaccinia mCherry	FMDV inh
COc1cccc(C#Cc2cnc3c(c2)C(=O)N([C@@H](C)CO)C[C@H](C)[C@H](CN(C)C(=O)C2CCC2)O3)c1	1	·	?	·	-8%	-22%
COC(=O)C1CN(C(=O)COc2ccc(Cl)cc2C)c2ccccc2O1 (stereo not given)	-61*	-8%	-9%	5%	-16%	3%
CCN1CCOC(=O)C1CC(=O)Nc1cc(C)ccc1OC (stereo not given)	-3	·	-8%	·	-5%	-19%
CC(=O)c1ccc(-c2ccc(C(=O)Nc3nc(-c4ccccn4)cs3)o2)cc1	84	·	·	2.5µM*	·	-4%
Cc1ccc(S(=O)(=O)N(CC(=O)Nc2ccccc2-c2ccccc2)c2ccc(C)cc2C)cc1	?	1%	-26%	?	?	-19%
Nc1nn(-c2ccccc2)c(N)c1N=Nc1ccccc1	171	3%	?	?	-22%	-13%
CN(C)CCCNc1c2ccccc2nc2ccccc12	-102*	12%	8.9µM*	7.9µM*	7.1µM*	-30%
COc1ccc(N2CCN(c3cc(C)c4ccc(O)cc4n3)CC2)cc1	5	4%	-18%	3%	?	-23%
Cc1ccc(C(C)C)c(OCc2nn(CC(=O)c3ccc(Cl)cc3)c3[n+]2CCCCC3)c1	-112*	7%	?	?	-13%	32µM*
Cc1cc(C(=O)Nc2ccccc2)oc(=O)c1	50	8%	-2%	-2%	i	42%
CC(C)(C)N(Cc1ccccc1)C(=O)COC(=O)C1CCN(c2ccc(C(F)(F)F)cn2)CC1	0	·	·	3%	·	?
Cc1ccc(/C=C2\SC(=S)N(CCCC(=O)Nc3nccs3)C2=O)cc1	?	0%	-5%	5%	-6%	-24%
CC(C)c1ccc(N=Nc2c(O)[nH]c(=O)[nH]c2=O)cc1	-15	-2%	·	6%	·	44%
COc1ccc(Cn2c(=O)[nH]c3cc(C(=O)N4CCN(Cc5ccccc5)CC4)ccc3c2=O)cc1	-63*	1%	·	?	·	14µM*
COc1ccc(Cn2c(CO)cnc2SCC(=O)Nc2ccc3c(c2)OCCO3)cc1	27	·	-1%	·	-1%	42%
CSc1ccc(Cn2c(C)c(C(=O)NCc3ccc4c(c3)OCCO4)sc2=O)cc1	-74*	·	-6%	·	i	?
Clc1ccccc1/C=C/c1nc(-c2ccccn2)no1	?	0%	-12%	-27%	i	4µM*
Cc1cc(SCC(=O)Nc2cccc(S(=O)(=O)N3CCOCC3)c2)nc2ccccc12	-19	-4%	-29%	13µM*	-22%	-10%

Source: PubChem
